# According to PubChem BioAssay (EPA / NIEHS):
# Calls of active or inactive are those of the source. How the source made its calls, unless noted: active means hit-call score of the fitted dose curve at least 0.9, where 1 is the maximum; inactive means score below 0.9.
# Legend:
# [1] = molecular target: Peroxisome proliferator-activated receptor gamma (Homo sapiens) (UniProt P37231); assay: OT_PPARg_PPARgSRC1_1440: Odyssey Thera (OT) 24-hour Protein-Complementation Assay for Peroxisome Proliferator-activated Receptor Gamma/ SRC-1 Co-activator (AID 2283388; active means hit-call score of the fitted dose curve at least 0.9, where 1 is the maximum;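 further: nuclear to cytoplasmic ratio of reconstituted Venus YFP fluorescence in fixed imaged cells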)
# Chain of Peroxisome proliferator-activated receptor gamma (Homo sapiens) (P37231 whole entry, looked up, the tested form may be a part): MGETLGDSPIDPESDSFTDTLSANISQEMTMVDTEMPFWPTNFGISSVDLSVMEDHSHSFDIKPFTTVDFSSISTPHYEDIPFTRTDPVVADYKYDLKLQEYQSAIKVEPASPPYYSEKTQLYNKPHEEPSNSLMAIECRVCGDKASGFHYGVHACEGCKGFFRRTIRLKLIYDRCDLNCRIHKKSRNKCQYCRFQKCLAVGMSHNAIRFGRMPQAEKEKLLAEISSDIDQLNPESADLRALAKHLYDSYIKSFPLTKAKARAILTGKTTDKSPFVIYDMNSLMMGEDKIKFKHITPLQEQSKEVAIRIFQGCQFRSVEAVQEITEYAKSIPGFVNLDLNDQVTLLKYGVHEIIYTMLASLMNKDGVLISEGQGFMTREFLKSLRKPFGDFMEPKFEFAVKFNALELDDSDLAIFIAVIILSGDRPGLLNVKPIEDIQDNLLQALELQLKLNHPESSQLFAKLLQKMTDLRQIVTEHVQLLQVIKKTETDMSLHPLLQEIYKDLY
# In short: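 Readout is the 488 nm N/C fluorescence ratio from fixed, Draq5-stained HEK293T cells after 24 h compound exposure. Cells carried transiently transfected PPARg and SRC-1 fused to Venus fragments, transfected 48 h before treatment.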
# [2] = read-out: Tumor necrosis factor receptor superfamily member 6 (Homo sapiens) (UniProt P25445); assay: LTEA_HepaRG_FAS: Life Technologies and Expression Analysis (LTEA) Assay for Fas cell surface death receptor (FAS) using HepaRG (AID 2283447); details: mRNA level, 48 h; actives raise or lower the signal
# In short: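 Differentiated HepaRG cells in serum-free induction medium were exposed 48 h to 8 half-log concentrations up to 100 uM in 0.5% DMSO, in duplicate. FAS mRNA was measured by qRT-PCR normalised to ACTB, GAPDH and POLR2A; bidirectional fit versus DMSO.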
# [3] = read-out: Fatty acid synthase (Homo sapiens) (UniProt P49327); assay: LTEA_HepaRG_FASN: Life Technologies and Expression Analysis (LTEA) Assay for Fatty Acid Synthase (FASN) using HepaRG (AID 2283448); details: mRNA level, 48 h; actives raise or lower the signal;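 on AC50: differentiated human HepaRG liver cells in serum-free induction medium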
# In short: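 FASN expression changes, up or down relative to 0.5% DMSO, were measured by qRT-PCR in human HepaRG cells after 48 h treatment with chemicals at eight concentrations (half-log steps from 100 uM).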
# [4] = read-out: Cyclin D2 (CCND2), CCND2 (gene 894); assay: LTEA_HepaRG_CCND2: Life Technologies and Expression Analysis (LTEA) Assay for Cyclin D2 (CCND2) using HepaRG (AID 2283449); details: mRNA level, 48 h; actives raise or lower the signal;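 further: CCND2 transcript measured by TaqMan qRT-PCR and normalised to three housekeeping genes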
# In short: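 Chemicals in 0.5% DMSO, eight half-log concentrations from 100 uM top, were applied in duplicate for 48 h to human HepaRG cells in serum-free induction medium. CCND2 mRNA by TaqMan qRT-PCR, normalised to ACTB/GAPDH/POLR2A; bidirectional fit versus DMSO.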
# [5] = read-out: Cyclin Dependent Kinase Inhibitor 1A (CDKN1A), CDKN1A (gene 1026); assay: LTEA_HepaRG_CDKN1A: Life Technologies and Expression Analysis (LTEA) Assay for Cyclin Dependent Kinase Inhibitor 1A (CDKN1A) using HepaRG (AID 2283450); details: mRNA level, 48 h; actives raise or lower the signal
# In short: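 Expression quantified by Fluidigm qRT-PCR with ACTB, GAPDH and POLR2A normalization, fitted bidirectionally against 0.5% DMSO. Cells: HepaRG, plated 48 h then treated 48 h in serum-free induction medium, top concentration 100 uM with half-log dilutions.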
# [6] = read-out: Cyclin D1 (CCND1), CCND1 (gene 595); assay: LTEA_HepaRG_CCND1: Life Technologies and Expression Analysis (LTEA) Assay for Cyclin D1 (CCND1) using HepaRG (AID 2283451); details: mRNA level, 48 h; actives raise or lower the signal;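 on AC50: differentiated human HepaRG liver cells in serum-free induction medium; TaqMan qRT-PCR transcript level normalised to ACTB GAPDH and POLR2A housekeeping genes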
# In short: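 Expression of CCND1 was quantified by qRT-PCR on Fluidigm arrays using ACTB, GAPDH and POLR2A as reference genes. HepaRG cultures, plated 48 h beforehand, were dosed for 48 h at up to 100 uM (half-log, 8 points) in 0.5% DMSO.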
# [7] = read-out: catalase (CAT), CAT (gene 847); assay: LTEA_HepaRG_CAT: Life Technologies and Expression Analysis (LTEA) Assay for catalase (CAT) using HepaRG (AID 2283452); details: mRNA level, 48 h; actives raise or lower the signal;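 on AC50: TaqMan qRT-PCR signal normalized to ACTB GAPDH and POLR2A housekeeping genes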
# In short: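 HepaRG cells in serum-free induction medium, 0.5% DMSO vehicle, exposed 48 h in duplicate over 8 half-log concentrations from 100 uM. CAT mRNA measured by qRT-PCR, normalized to ACTB, GAPDH, POLR2A; bidirectional fit versus DMSO.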
# [8] = read-out: flavin-containing dimethylaniline monooxygenases 3 (FMO3), FMO3 (gene 2328); assay: LTEA_HepaRG_FMO3: Life Technologies and Expression Analysis (LTEA) Assay for flavin-containing dimethylaniline monooxygenases 3 (FMO3) using HepaRG (AID 2283453); details: mRNA level, 48 h; actives raise or lower the signal;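 on AC50: differentiated human HepaRG liver cells in serum-free induction medium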
# In short: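 Differentiated HepaRG cells in serum-free induction medium, exposed 48 h in duplicate to 8 half-log concentrations up to 100 uM in 0.5% DMSO. FMO3 mRNA by qRT-PCR, normalized to ACTB, GAPDH, POLR2A; bidirectional fit vs DMSO.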
# [9] = read-out: Cytochrome P450 (CYP1A1), CYP1A1 (gene 1543); assay: LTEA_HepaRG_CYP1A1: Life Technologies and Expression Analysis (LTEA) Assay for Cytochrome P450 (CYP1A1) using HepaRG (AID 2283454); details: mRNA level, 48 h; actives raise or lower the signal
# In short: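 CYP1A1 transcript levels measured by Fluidigm qRT-PCR against three housekeeping genes, 48 h after chemical dosing of human HepaRG cells (highest concentration 100 uM, half-log steps, 0.5% DMSO vehicle). Gain or loss of signal fitted relative to DMSO.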
# [10] = read-out: CFLAR gene, CFLAR (gene 8837); assay: LTEA_HepaRG_CFLAR: Life Technologies and Expression Analysis (LTEA) Assay for CFLAR gene using HepaRG (AID 2283455); details: mRNA level, 48 h; actives raise or lower the signal
# In short: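 Differentiated HepaRG cells in serum-free induction medium were exposed 48 h in duplicate to eight half-log concentrations up to 100 uM in 0.5% DMSO; mRNA measured by TaqMan qRT-PCR, normalized to ACTB, GAPDH, POLR2A; bidirectional fitting versus DMSO.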
# Chain of Fatty acid synthase (Homo sapiens) (P49327 whole entry, looked up): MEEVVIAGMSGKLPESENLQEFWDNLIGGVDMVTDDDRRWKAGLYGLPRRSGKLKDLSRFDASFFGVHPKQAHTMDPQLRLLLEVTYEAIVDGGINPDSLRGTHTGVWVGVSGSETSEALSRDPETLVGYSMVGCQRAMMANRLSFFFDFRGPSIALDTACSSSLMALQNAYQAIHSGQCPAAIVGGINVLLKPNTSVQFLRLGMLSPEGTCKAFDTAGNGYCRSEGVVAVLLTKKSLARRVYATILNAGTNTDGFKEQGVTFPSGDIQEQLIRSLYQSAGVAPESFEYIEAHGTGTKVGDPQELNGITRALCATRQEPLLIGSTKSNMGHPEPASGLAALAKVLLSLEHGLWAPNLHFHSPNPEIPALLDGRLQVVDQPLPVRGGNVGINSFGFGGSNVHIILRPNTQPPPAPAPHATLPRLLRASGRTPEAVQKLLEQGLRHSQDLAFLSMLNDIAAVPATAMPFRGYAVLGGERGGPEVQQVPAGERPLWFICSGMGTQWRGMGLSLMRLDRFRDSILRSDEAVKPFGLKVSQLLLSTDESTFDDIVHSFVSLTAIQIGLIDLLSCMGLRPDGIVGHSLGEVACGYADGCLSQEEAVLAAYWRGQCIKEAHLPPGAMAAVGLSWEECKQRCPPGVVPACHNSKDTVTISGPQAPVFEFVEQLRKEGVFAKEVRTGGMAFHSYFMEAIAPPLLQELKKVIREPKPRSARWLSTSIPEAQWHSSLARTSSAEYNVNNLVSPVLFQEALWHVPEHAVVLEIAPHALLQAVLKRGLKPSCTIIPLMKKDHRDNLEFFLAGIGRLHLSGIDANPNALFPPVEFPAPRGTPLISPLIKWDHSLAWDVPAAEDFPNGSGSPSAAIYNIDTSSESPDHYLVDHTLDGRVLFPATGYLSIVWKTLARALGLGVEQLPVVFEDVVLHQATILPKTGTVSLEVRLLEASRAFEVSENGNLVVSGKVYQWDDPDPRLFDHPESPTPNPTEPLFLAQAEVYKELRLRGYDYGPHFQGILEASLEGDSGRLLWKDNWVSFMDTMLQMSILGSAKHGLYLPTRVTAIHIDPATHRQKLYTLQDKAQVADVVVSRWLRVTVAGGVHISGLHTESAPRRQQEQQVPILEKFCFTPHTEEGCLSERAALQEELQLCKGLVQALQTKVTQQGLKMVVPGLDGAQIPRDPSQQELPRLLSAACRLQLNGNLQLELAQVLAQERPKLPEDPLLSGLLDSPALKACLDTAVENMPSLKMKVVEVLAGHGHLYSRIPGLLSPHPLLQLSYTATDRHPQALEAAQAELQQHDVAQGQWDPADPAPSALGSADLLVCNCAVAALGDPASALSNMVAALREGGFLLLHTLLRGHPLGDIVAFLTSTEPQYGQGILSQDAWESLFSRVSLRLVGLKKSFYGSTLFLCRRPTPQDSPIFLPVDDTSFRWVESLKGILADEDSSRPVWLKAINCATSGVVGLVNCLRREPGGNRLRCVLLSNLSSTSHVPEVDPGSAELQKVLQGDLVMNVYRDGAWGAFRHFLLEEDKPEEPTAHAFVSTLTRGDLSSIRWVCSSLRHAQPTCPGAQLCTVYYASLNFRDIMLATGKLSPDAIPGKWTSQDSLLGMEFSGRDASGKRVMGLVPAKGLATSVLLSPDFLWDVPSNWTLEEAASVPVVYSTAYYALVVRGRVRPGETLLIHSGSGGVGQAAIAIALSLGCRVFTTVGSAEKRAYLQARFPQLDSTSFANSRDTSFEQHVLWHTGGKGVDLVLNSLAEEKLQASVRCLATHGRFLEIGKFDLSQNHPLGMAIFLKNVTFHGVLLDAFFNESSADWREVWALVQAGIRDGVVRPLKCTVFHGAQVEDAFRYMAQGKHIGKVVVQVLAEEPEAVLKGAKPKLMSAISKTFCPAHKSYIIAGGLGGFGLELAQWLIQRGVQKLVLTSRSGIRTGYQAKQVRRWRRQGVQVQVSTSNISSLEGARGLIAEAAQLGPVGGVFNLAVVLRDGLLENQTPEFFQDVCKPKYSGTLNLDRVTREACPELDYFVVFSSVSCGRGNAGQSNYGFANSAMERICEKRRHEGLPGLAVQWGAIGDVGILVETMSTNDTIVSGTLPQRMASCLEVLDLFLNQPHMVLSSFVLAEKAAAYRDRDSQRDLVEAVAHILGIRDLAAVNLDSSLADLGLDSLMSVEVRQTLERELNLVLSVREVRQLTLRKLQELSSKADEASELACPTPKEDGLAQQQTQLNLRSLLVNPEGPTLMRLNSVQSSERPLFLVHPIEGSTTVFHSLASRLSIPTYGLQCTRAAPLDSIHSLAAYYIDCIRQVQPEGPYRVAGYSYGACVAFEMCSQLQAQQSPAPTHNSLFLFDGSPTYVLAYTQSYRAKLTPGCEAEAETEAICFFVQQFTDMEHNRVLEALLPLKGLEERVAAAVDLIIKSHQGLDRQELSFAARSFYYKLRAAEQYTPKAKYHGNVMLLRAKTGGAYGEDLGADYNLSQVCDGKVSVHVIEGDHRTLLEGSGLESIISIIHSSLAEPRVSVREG
structure (smiles),measurement,setting,value
COC(=O)C=C(C)OP(=O)(OC)OC,outcome,[1],inactive
same,outcome,[2],inactive
same,outcome,[3],inactive
same,outcome,[4],inactive
same,outcome,[5],inactive
same,outcome,[6],inactive
same,outcome,[7],inactive
same,outcome,[8],inactive
same,outcome,[9],inactive
Cc1ccc(-c2c(Cl)nc(C#N)n2S(=O)(=O)N(C)C)cc1,outcome,[1],inactive
same,outcome,[2],inactive
same,AC50,[3],9 µM (active)
same,AC50,[4],0.00629 µM (active)
same,outcome,[5],inactive
same,outcome,[6],inactive
same,AC50,[7],7.28 µM (active)
same,AC50,[8],19.5 µM (active)
same,AC50,[9],3.53 µM (active)
same,AC50,[10],7.21 µM (active)
N#Cc1nn(-c2c(Cl)cc(C(F)(F)F)cc2Cl)c(N)c1S(=O)C(F)(F)F (stereo not given),outcome,[1],inactive
same,AC50,[2],61.2 µM (active)
same,AC50,[3],58.1 µM (active)
same,outcome,[4],inactive
same,AC50,[5],32.5 µM (active)
same,AC50,[6],83.4 µM (active)
same,AC50,[7],29.5 µM (active)
same,AC50,[8],54.9 µM (active)
same,AC50,[9],14.9 µM (active)
same,AC50,[10],50.2 µM (active)
COC(=O)c1ccccc1C(=O)OC,outcome,[1],inactive
same,outcome,[2],inactive
same,outcome,[3],inactive
same,outcome,[4],inactive
same,outcome,[5],inactive
same,outcome,[6],inactive
same,outcome,[7],inactive
same,outcome,[8],inactive
same,outcome,[9],inactive
CCCCNC(=O)OCC#CI,outcome,[1],inactive
same,AC50,[2],0.00316 µM (active)
same,outcome,[3],inactive
same,outcome,[4],inactive
same,outcome,[5],inactive
same,outcome,[6],inactive
same,outcome,[7],inactive
same,AC50,[8],50 µM (active)
same,AC50,[9],50 µM (active)
COC(=O)C(C)Oc1ccc(Oc2ccc(Cl)cc2Cl)cc1 (stereo not given),outcome,[1],inactive
same,outcome,[2],inactive
same,outcome,[3],inactive
same,outcome,[4],inactive
same,outcome,[5],inactive
same,outcome,[6],inactive
same,outcome,[7],inactive
same,outcome,[8],inactive
same,AC50,[9],38.3 µM (active)
same,outcome,[10],inactive
COc1ccc(C(c2ccc(OC)cc2)C(Cl)(Cl)Cl)cc1,outcome,[1],inactive
same,outcome,[2],inactive
same,AC50,[3],80.5 µM (active)
same,outcome,[5],inactive
same,outcome,[6],inactive
same,AC50,[7],89.1 µM (active)
same,AC50,[8],79.5 µM (active)
same,AC50,[9],22.6 µM (active)
